# From PubChem BioAssay (EPA / NIEHS)
# Results filed as inconclusive are left out. Active and inactive are the calls of the source. The calls were made as follows: active = hit-call score of the fitted dose curve at least 0.9, where 1 is the maximum; inconclusive = response in the unintended direction; inactive = score below 0.9.
# Tests used:
# [1] = system: zebrafish Estrogen Receptor (ER2a), gene 317734; test: ATG_zfER2a_XSP2: Attagene TRANS-FACTORIAL Multi-Species (XSP2) HepG2 Assay for zebrafish Estrogen Receptor (ER2a) (AID 2283818);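 also: hits raise reporter mRNA so AC50 reflects activation of zebrafish ER2a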
# How it was run: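 HepG2 cells transiently transfected with GAL4-UAS reporter units and chimeric zebrafish ER2a-Gal4, exposed 24 h; medium contains 3 nM 6-alpha-fluorotestosterone and 1.5 nM norgestrel. Reporter mRNA quantified by RT-PCR, HpaI digestion, capillary electrophoresis; gain versus DMSO.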
# [2] = system: frog Estrogen Receptor (ER), gene 398734; test: ATG_frER1_XSP2: Attagene TRANS-FACTORIAL Multi-Species (XSP2) HepG2 Assay for frog Estrogen Receptor (ER) (AID 2283821);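 also: hits raise reporter mRNA above DMSO baseline so potency means agonist or activator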
# How it was run: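 HepG2 cells transiently transfected with GAL4-UAS reporter units expressing a chimeric frog ER-Gal4 protein; 24 h exposure. Reporter mRNA quantified by RT-PCR, fluorescent labelling and capillary electrophoresis; gain of signal fitted against DMSO baseline.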
# [3] = system: zebrafish Estrogen Receptor (ER2b), gene 317733; test: ATG_zfER2b_XSP2: Attagene TRANS-FACTORIAL Multi-Species (XSP2) HepG2 Assay for zebrafish Estrogen Receptor (ER2b) (AID 2283823);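 also: fitted upward as reporter gain over DMSO so potency reflects activation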
# How it was run: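 Cells used were HepG2, transiently transfected with chimeric nuclear receptor-Gal4 reporter units. After 24 h of chemical treatment, reporter transcripts were amplified by RT-PCR, labelled and sized by capillary electrophoresis, with induction analysed relative to DMSO.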
# [4] = system: frog Estrogen Receptor (ER2), gene 100174814; test: ATG_frER2_XSP2: Attagene TRANS-FACTORIAL Multi-Species (XSP2) HepG2 Assay for frog Estrogen Receptor (ER2) (AID 2283828)
# How it was run: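 HepG2 cells transiently transfected with multiplexed GAL4-UAS reporter units expressing chimeric frog ER2–Gal4 protein; reporter mRNA measured 24 h after chemical dosing by RT-PCR, fluorescent labeling and capillary electrophoresis. Gain-of-signal fitted relative to DMSO baseline.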
# [5] = target: Peroxisome proliferator-activated receptor gamma (Homo sapiens) (UniProt P37231); test: ATG_hPPARg_XSP2: Attagene TRANS-FACTORIAL Multi-Species (XSP2) HepG2 Assay for human Peroxisome Proliferator-activated Receptor gamma (PPARg) (AID 2283829);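 also: actives raise reporter mRNA above DMSO so AC50 reflects PPARg activation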
# Experimental: ATG_XSP2_multi-species_TRANS is a cell-based, multiplexed assay created by modifying the existing Attagene TRANS-FACTORIAL system to include a panel of nuclear receptors from some or all the following species: human (Homo sapiens), mouse (Mus musculus), frog (Xenopus laevis), zebrafish (Danio rerio), chicken (Gallus gallus), and turtle (Chrysemys picta). The ECOTOX-FACTORIAL format uses HepG2, a human liver cell line, with measurements taken at 24 hours after chemical dosing in a 24-well plate. Xsp2 included 3 nM 6-alpha-fluorotestosterone and 1.5 nM norgestrel to stimulate the androgen receptor.ATG_hPPARg_XSP2 is one of 29 assay components measured or calculated from the ATG_XSP2_multi-species_TRANS assay. It is designed to make measurements of mRNA induction, a form of inducible reporter, as detected with fluorescence intensity signals by Reverse transcription polymerase chain reaction (RT-PCR) and Capillary electrophoresis technology.The assay endpoint ATG_hPPARg_XSP2 was analyzed in the positive analysis fitting direction relative to DMSO as the negative control and baseline of activity. […] Furthermore, this assay endpoint can be referred to as a primary readout, because this assay has produced multiple assay endpoints where this one serves a reporter gene function. […]
# [6] = system: chicken Androgen Receptor (AR), gene 422165; test: ATG_chAR_XSP2: Attagene TRANS-FACTORIAL Multi-Species (XSP2) HepG2 Assay for chicken Androgen Receptor (AR) (AID 2283819);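 also: hits raise reporter mRNA above DMSO so potency is for activation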
# How it was run: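 HepG2 cells transiently transfected with chicken AR–GAL4 chimeric reporter constructs, stimulated with 3 nM 6-alpha-fluorotestosterone plus 1.5 nM norgestrel, dosed 24 h. Reporter mRNA quantified by RT-PCR and capillary electrophoresis; gain of signal fitted versus DMSO.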
# [7] = system: frog Androgen Receptor (AR), gene 399456; test: ATG_frAR_XSP2: Attagene TRANS-FACTORIAL Multi-Species (XSP2) HepG2 Assay for frog Androgen Receptor (AR) (AID 2283824);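 also: actives raise reporter signal above DMSO so AC50 reflects agonist-like induction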
# How it was run: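 HepG2 cells transiently transfected with GAL4-UAS reporter units and frog (Xenopus laevis) AR-Gal4 chimera; reporter mRNA measured 24 h after dosing by RT-PCR and capillary electrophoresis. Gain of signal fitted relative to DMSO baseline.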
# [8] = target: Estrogen receptor (Homo sapiens) (UniProt P03372); test: ATG_hERa_XSP2: Attagene TRANS-FACTORIAL Multi-Species (XSP2) HepG2 Assay for human Estrogen Receptor (ERa) (AID 2283827)
# How it was run: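 HepG2 cells transiently transfected with multiplexed GAL4-UAS reporters driven by chimeric receptor-Gal4 proteins, dosed 24 h with 3 nM 6-alpha-fluorotestosterone and 1.5 nM norgestrel present. Reporter mRNA by RT-PCR and capillary electrophoresis; gain-of-signal fit versus DMSO.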
# [9] = target: Nuclear receptor subfamily 1 group I member 2 (Mus musculus) (UniProt O54915); test: ATG_mPXR_XSP2: Attagene TRANS-FACTORIAL Multi-Species (XSP1) HepG2 Assay for mouse Pregnane X Receptor (PXR) (AID 2283831)
# How it was run: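 Reporter transcripts were quantified by RT-PCR, FAM primer extension, HpaI digestion and capillary electrophoresis after 24 h of chemical exposure in transiently transfected HepG2 cells carrying chimeric receptor-GAL4 constructs; DMSO served as baseline.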
# [10] = target: zebrafish Thyroid Hormone Receptor alpha (TRa), thraa (gene 30670) (UniProt Q98867); test: ATG_zfTRa_XSP2: Attagene TRANS-FACTORIAL Multi-Species (XSP1) HepG2 Assay for zebrafish Thyroid Hormone Receptor alpha (TRa) (AID 2283832);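 also: actives raise zebrafish TRa-Gal4 reporter transcript above DMSO baseline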
# How it was run: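 Chimeric receptor-Gal4 activity was assessed in transfected human liver HepG2 cells 24 h after dosing, using reporter transcript levels detected by RT-PCR and capillary electrophoresis. DMSO served as baseline.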
# Sequence of Peroxisome proliferator-activated receptor gamma (Homo sapiens) (P37231 whole entry, looked up): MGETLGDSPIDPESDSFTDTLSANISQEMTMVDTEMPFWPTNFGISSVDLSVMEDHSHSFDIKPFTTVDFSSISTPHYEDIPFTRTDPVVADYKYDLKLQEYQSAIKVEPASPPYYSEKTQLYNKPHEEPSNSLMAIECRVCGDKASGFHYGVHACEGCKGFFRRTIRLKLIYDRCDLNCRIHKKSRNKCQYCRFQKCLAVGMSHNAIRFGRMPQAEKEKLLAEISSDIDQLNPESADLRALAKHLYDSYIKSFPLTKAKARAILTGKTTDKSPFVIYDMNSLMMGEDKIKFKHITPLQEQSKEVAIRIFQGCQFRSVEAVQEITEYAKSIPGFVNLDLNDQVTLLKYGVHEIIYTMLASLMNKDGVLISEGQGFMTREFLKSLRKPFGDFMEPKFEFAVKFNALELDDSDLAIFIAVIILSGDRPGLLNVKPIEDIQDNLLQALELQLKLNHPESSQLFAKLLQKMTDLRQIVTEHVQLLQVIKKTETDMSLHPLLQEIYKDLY
# Sequence of Nuclear receptor subfamily 1 group I member 2 (Mus musculus) (O54915 whole entry, looked up, the tested form may be a part): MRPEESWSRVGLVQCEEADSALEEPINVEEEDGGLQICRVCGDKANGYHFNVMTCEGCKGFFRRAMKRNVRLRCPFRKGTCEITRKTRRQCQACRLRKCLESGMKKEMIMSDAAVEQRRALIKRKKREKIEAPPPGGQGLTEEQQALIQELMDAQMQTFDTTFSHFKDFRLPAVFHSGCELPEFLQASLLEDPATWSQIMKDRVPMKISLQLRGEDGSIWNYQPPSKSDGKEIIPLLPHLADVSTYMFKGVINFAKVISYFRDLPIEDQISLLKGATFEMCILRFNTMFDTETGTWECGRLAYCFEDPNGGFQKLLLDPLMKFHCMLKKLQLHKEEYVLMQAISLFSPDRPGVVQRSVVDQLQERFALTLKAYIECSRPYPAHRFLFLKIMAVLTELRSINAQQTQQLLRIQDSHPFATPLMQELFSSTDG
# Sequence of zebrafish Thyroid Hormone Receptor alpha (TRa), thraa (gene 30670) (Q98867 whole entry, looked up, the tested form may be a part): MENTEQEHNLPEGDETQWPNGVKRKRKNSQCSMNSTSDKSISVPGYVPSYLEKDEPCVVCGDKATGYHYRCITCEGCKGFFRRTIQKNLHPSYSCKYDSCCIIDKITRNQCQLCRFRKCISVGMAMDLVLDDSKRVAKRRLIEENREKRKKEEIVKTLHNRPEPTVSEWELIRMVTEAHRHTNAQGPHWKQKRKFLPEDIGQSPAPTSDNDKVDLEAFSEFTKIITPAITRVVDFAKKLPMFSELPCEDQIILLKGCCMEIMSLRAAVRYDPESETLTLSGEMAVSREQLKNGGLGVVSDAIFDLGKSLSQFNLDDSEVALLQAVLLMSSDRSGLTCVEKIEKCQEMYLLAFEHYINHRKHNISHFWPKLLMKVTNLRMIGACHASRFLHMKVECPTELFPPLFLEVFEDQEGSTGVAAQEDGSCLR
# Sequence of Estrogen receptor (Homo sapiens) (P03372 whole entry, looked up, the tested form may be a part): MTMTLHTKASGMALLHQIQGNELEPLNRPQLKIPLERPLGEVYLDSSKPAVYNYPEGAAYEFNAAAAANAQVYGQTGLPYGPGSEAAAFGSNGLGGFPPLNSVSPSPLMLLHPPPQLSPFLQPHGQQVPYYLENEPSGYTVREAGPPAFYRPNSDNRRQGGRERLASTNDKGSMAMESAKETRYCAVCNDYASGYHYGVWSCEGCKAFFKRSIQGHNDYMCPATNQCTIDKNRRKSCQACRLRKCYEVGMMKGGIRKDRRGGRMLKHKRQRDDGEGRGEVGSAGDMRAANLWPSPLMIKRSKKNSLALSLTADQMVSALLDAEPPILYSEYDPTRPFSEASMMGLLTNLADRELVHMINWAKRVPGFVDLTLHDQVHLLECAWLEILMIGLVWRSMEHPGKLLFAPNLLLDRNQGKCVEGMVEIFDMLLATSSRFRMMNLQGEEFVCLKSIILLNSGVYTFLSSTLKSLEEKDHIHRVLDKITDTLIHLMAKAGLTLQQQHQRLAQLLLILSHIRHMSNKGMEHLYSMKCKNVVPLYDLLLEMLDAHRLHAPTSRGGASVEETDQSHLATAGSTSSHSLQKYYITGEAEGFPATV
SMILES,AC50 [1],AC50 [2],AC50 [3],AC50 [4],outcome [5],outcome [6],outcome [7],AC50 [8],outcome [9],outcome [10]
C[C@]12CC[C@H]3C(=CCc4cc(O)ccc43)[C@@H]1CCC2=O,14.7 nM (active),15.9 nM (active),25.8 nM (active),22.8 nM (active),inactive,–,–,–,–,–
O=C(c1ccccc1)c1ccc(O)cc1O,4680 nM (active),3760 nM (active),5040 nM (active),2730 nM (active),inactive,inactive,inactive,2.31 µM (active),inactive,inactive
